Experimental data from PubChem BioAssay (EPA / NIEHS).
Inconclusive results are not listed. The source made the active and inactive calls. The calls were made as follows, unless noted: active = hit-call score of the fitted dose curve at least 0.9, where 1 is the maximum; inactive = score below 0.9.

Columns and labels:
[1] = CCTE_Shafer_MEA_dev_network_spike_number: CCTE's Neural Network Formation Assay for Number of Network Spikes, Shafer Lab (AID 2284048);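 also: synchronized bursts across electrodes counted on days 5 7 9 12 and integrated as AUC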
Method in brief: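 Extracellular recordings from 16-electrode wells track network formation in rat cortical cultures under continuous treatment from plating. The endpoint is network spike number, expressed as AUC across DIV 5–12 relative to DMSO vehicle.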

[2] = CCTE_Shafer_MEA_dev_network_spike_peak: CCTE's Neural Network Formation Assay for Mean Number of Electrodes in Network Spike, Shafer Lab (AID 2284049)
Method in brief: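 Continuous 12-day exposure of rat cortical cultures, starting at plating, on MEA plates. Endpoint: electrodes participating in network-spike peaks, AUC across DIV 5–12, DMSO as negative control.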

[3] = CCTE_Shafer_MEA_dev_spike_duration_mean: CCTE's Neural Network Formation Assay for Mean Spike Duration, Shafer Lab (AID 2284051);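 also: mean network spike duration pooled as area under curve over DIV 5 to 12 recordings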
Method in brief: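 Spontaneous activity was recorded on days 5, 7, 9 and 12 from rat cortical cultures grown on microelectrode arrays and dosed continuously from day 0, with media and compound renewed after the DIV 5 and 9 recordings. Network-spike duration was collapsed by area under the curve.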

[4] = CCTE_Shafer_MEA_dev_network_spike_duration_std: CCTE's Neural Network Formation Assay for Standard Deviation of Network Spike Duration, Shafer Lab (AID 2284052);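 also: hits are decreases in network spike duration SD versus DMSO vehicle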
Method in brief: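 Network spike duration variability was collapsed across recordings on days 5, 7, 9 and 12 by trapezoidal area-under-curve and fitted downward against DMSO. Cultures were rat cortical neurons on PEI-coated MEA plates, dosed continuously from plating, refed with compound DIV 5/9.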

[5] = CCTE_Shafer_MEA_dev_per_network_spike_spike_number_mean: CCTE's Neural Network Formation Assay for Mean Number of Spikes in a Network Spike, Shafer Lab (AID 2284053)
Method in brief: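 Mean spike count within each network spike, taken in a 0.05 s window at its peak, was recorded on days 5, 7, 9 and 12 and integrated as trapezoidal area under the curve. Rat cortical cultures on MEA plates received continuous compound from day 0, refreshed at medium changes on DIV 5 and 9.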

[6] = CCTE_Shafer_MEA_dev_per_network_spike_spike_percent: CCTE's Neural Network Formation Assay for Percent of Spikes in a Network Spike, Shafer Lab (AID 2284054)
Method in brief: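 Developing networks of rat cortical neurons are dosed at day 0 and recorded extracellularly four times up to day 12. The endpoint is the area under the curve of percent spikes in network spikes, fitted in the negative direction relative to DMSO.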

[7] = CCTE_Shafer_MEA_dev_LDH: CCTE's Lactate Dehydrogenase Assay for Cytotoxicity in the Neural Network Formation Assay, Shafer Lab (AID 2284068; active = hit-call score of the fitted dose curve at least 0.9, where 1 is the maximum;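 also: exposure for twelve days from plating with re-dosing on DIV 5 and 9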)
Method in brief: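 Primary rat cortical neurons were cultured on PEI-coated MEA plates and exposed from plating through day 12, with compound renewed at medium changes on DIV 5 and 9. LDH activity was read spectrophotometrically; loss of signal versus DMSO indicates reduced viability.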

[8] = CCTE_Shafer_MEA_dev_AB: CCTE's Alamar Blue Assay for Cytotoxicity in the Neural Network Formation Assay, Shafer Lab (AID 2284083; active = hit-call score of the fitted dose curve at least 0.9, where 1 is the maximum;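 also: resazurin reduction fluorescence as viability of cultured neurons; twelve days of exposure from plating with re-dosing on DIV 5 and 9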)
Method in brief: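 Resazurin fluorescence, relative to DMSO, gauges viability after twelve days of exposure that began at plating of rat cortical neurons (1.5 x 10^5 cells/well, 48-well MEA); treatment renewed with full medium exchange on DIV 5 and 9.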

[9] = CCTE_Shafer_MEA_dev_mutual_information_norm: CCTE's Neural Network Formation Assay for Mutual Information Normalization, Shafer Lab (AID 2284091)
Method in brief: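 Exposure of primary rat cortical neurons began at plating and ran to DIV 12, with full media and treatment renewal after DIV 5 and 9 recordings. Mutual information AUC (DIV 5–12) was analysed for loss versus DMSO.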

[10] = CCTE_Shafer_MEA_dev_correlation_coefficient_mean: CCTE's Neural Network Formation Assay for Mean Correlation Coefficient, Shafer Lab (AID 2284093)
Method in brief: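 Primary rat cortical neurons on PEI-coated 48-well MEA plates (16 electrodes/well) were exposed from plating day 0 through DIV12, with compound renewed at DIV5 and 9. Pairwise spike correlations were averaged per well; trapezoidal AUC across DIV5, 7, 9, 12.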

[11] = CCTE_Mundy_HCI_Cortical_Synap_Neur_Matur_NeuriteSpotCountPerNeuriteLength: CCTE's Synaptogenesis and Neurite Maturation Assay in rat cortical cells for Neurite Spot Count per Neurite Length, Mundy Lab (AID 2284210)
Method in brief: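 Neurite-associated synapse density (synaptophysin puncta per unit neurite length) is measured by fluorescence high-content imaging in rat cortical cultures treated from DIV 7 and fixed at DIV 12, with DMSO as negative control.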

[12] = CCTE_Mundy_HCI_Cortical_NOG_NeuriteLength: CCTE's Neurite Outgrowth Assay in rat cortical cells for Neurite Length, Mundy Lab (AID 2284213)
Method in brief: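 First, rat primary cortical cells were plated and, 2 h later, given test chemical as a 1/10 dilution. Finally, βIII-tubulin immunostaining enabled automated imaging of neurite length.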

[13] = CCTE_Mundy_HCI_Cortical_Synap_Neur_Matur_NeuriteSpotCountPerNeuron: CCTE's Synaptogenesis and Neurite Maturation Assay in rat cortical cells for Neurite Spot Count per Neuron Count, Mundy Lab (AID 2284215)
Method in brief: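 Rat primary cortical cultures given AraC at DIV 5, dosed from DIV 7 to DIV 12 with media change. Fixed, stained for MAP2, synaptophysin and Hoechst; neurite-associated synaptophysin puncta per neuron quantified by high-content imaging versus DMSO.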

[14] = CCTE_Mundy_HCI_Cortical_Synap_Neur_Matur_SynapseCount: CCTE's Synaptogenesis and Neurite Maturation Assay in rat cortical cells for Synapse Count, Mundy Lab (AID 2284218)
Method in brief: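 Endpoint: synapses/neuron by HCI (synaptophysin puncta on MAP2-labelled neurites, Hoechst nuclei). Rat primary cortical cells, AraC DIV 5, dosed DIV 7, fixed DIV 12; DMSO negative control.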

[15] = CCTE_Mundy_HCI_hN2_NOG_NeuriteCount: CCTE's Neurite Outgrowth Assay in human hN2 cells for Neurite Count, Mundy Lab (AID 2284219; active = hit-call score of the fitted dose curve at least 0.9, where 1 is the maximum)
Method in brief: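 In this morphology assay, hNP1-derived neurons received test chemical 2 h post-plating and were fixed two days later in warm paraformaldehyde/sucrose containing Hoechst 33342. Neurites, labelled by rabbit anti-βIII-tubulin (1:800) and Alexa Fluor-488 (1:500), were counted automatically.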

[16] = CCTE_Mundy_HCI_hN2_NOG_NeuriteLength: CCTE's Neurite Outgrowth Assay in human hN2 cells for Neurite Length, Mundy Lab (AID 2284220; active = hit-call score of the fitted dose curve at least 0.9, where 1 is the maximum)
Method in brief: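 Using βIII-tubulin immunofluorescence and Hoechst nuclear counterstain, this component quantifies neurite length in hNP1-derived neurons.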

[17] = CCTE_Mundy_HCI_Cortical_Synap_Neur_Matur_CellBodySpotCount: CCTE's Synaptogenesis and Neurite Maturation Assay in rat cortical cells for Cell Body Spot Count, Mundy Lab (AID 2284223)
Method in brief: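 Primary rat cortical cultures, AraC added at DIV 5; dosed DIV 7 through DIV 12 […]. Fixed, stained for MAP2 and synaptophysin with Hoechst; cell body-associated synaptophysin puncta per neuron counted by high-content imaging, loss vs DMSO.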

[18] = CCTE_Mundy_HCI_hNP1_Pro_ResponderAvgInten: CCTE's Proliferation Assay in human neuroprogenitor cells, Mundy Lab (AID 2284224; active = hit-call score of the fitted dose curve at least 0.9, where 1 is the maximum;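 also: human neural progenitor cells hNP1 derived from WA09 embryonic stem cells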)
Method in brief: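 Human neuroprogenitors (hNP1, WA09 lineage) receive test chemical after 40 to 44 hours of attachment. A four-hour BrdU pulse begins twenty hours later, followed by fixation and high content imaging; signal is referenced to DMSO controls.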

[19] = CCTE_Mundy_HCI_hNP1_Casp3_7: CCTE's Caspase-Glo 3/7 Assay in human neuroprogenitor cells for Apoptosis, Mundy Lab (AID 2284240)
Method in brief: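 Neuroepithelial-lineage stem cells from WA09 embryonic cells were treated with chemicals after 40–44 h of culture. Twenty-four hours later, caspase-3/7 activation was detected luminescently after a 30 min room-temperature reagent step, with DMSO as baseline.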

Measured: outcome

O=C(O)CNCP(=O)(O)O
inactive: all assays above
